The values below come from ChEMBL document CHEMBL4513216, “Probing the Open Global Health Chemical Diversity Library for Multistage-Active Starting Points for Next-Generation Antimalarials” (ACS Infect Dis, 2020).

Hit rate of the full screen: of about 69,000 compounds, about 8,600 (12%) showed an effect of 50% or more. This is one part of a sample in which strong results are shown more often than they occur.

This test concerns Plasmodium berghei. Nature of the test: Screen against P. berghei liver stage (PbLuc), transformed with Luciferase, at 10uM. It counts as functional, HepG2. Conditions: tested at 10 uM.
Turning to `CC(=O)N1CCCCCC1C1CCN(Cc2nc(C3CC3)no2)CC1` (stereo not given), the INHIBITION was found to be 55.4%.
As to `O=C(CCN1CCCC(CO)(CC2CC2)C1)NCc1cccc(Cl)c1` (stereo not given), the INHIBITION is listed as 4.66%.
On to `CN(CCc1noc(C2CC2)n1)C(=O)C1(N2CCCC2)CCCC1`, for which the INHIBITION is listed as 10.7%.
Consider `COc1cc(N2CCC(c3nccn3Cc3ccccc3)CC2)ncn1`, for which the INHIBITION is reported as 11.7%.
For `Cc1cccc(C(=O)N2C[C@@H]3CC[C@H]2CN(S(=O)(=O)N(C)C)C3)n1`, the INHIBITION worked out at 18.2%.
Regarding `N#Cc1ccc(OCCn2cccn2)cc1`, the INHIBITION is 15.7%.
As for `O=C(c1ccc[nH]1)N1CCCC1c1nc(-c2ccccc2)n[nH]1` (stereo not given), the figure is -1.76%; as for `CCc1nc(C2CCCN(C(=O)c3ccccc3Cl)C2)no1` (stereo not given), 42%; as for `COCCC(=O)N1CC[C@H]2O[C@@H](C)C[C@H]2C1`, 64.9%.
The figure for `CCCc1cc(=O)[nH]c(-n2nc(-c3cccs3)cc2N)n1` is 83.8%; for `CNC(=O)Cn1cc(Nc2cccc(F)c2C#N)cn1` it is -0.514%; for `CCN1CCN(C2CCN(Cc3ncc(C(C)(C)C)o3)CC2)C1=O` it is 42%.
Turning to `COc1ccc(CNCc2c(C)nc3sc(C)cn23)c(OC)c1OC`, the INHIBITION was 64.6%.
Regarding `COCc1nn(C(C)C)c2c1CCN(Cc1ccoc1)C2`, the INHIBITION was found to be -76.7%.
The figure for `CN(Cc1cn2c(n1)CN(Cc1ccsc1)CC2)Cc1ccco1` is 31.1%; for `CN(C)C(=O)N1C[C@H]2CC[C@@H](C1)N(S(=O)(=O)c1cccnc1)C2` it is -62.1%.
As for `c1csc(CN2CCC3(COCCN(CC4CC4)C3)C2)n1` (stereo not given), the INHIBITION is recorded as -23.3%.
The figure for `CCc1nnc(Nc2cccc(C3CCN(C(C)=O)CC3)n2)s1` is -28.6%; for `CC(C)c1noc(CN2CCN(CCO)CC2)n1` it is -10.875%; for `Cc1cccnc1[C@]1(O)CC[C@H]2CN(Cc3cccc(Cl)c3Cl)C[C@H]21` it is 15.9%.
Take `Cc1ccsc1CN(C)Cc1nc2c(cnn2C)c(=O)[nH]1`: the INHIBITION amounted to 26.3%.
As for `CN(C)C(=O)N1C[C@H]2CC[C@@H](C1)N(Cc1nnc(-c3ccco3)o1)C2`, the INHIBITION is listed as 11.6%.
Turning to `COc1cccc([C@H]2CN(C(=O)c3scc4c3CCCC4)C[C@@H]2N)c1`, the INHIBITION is recorded as 60.1%.
Regarding `CC(NCc1cc(O)c2cccc(F)c2n1)c1ccc(S(C)(=O)=O)cc1` (stereo not given), the INHIBITION came out at 15.1%.
Regarding `Cc1c(C)n(Cc2ccncc2)c2nc3c(c(N)c12)CCCCC3`, the INHIBITION worked out at 70.3%.
The figure for `CCOC(=O)C1CCN(C(=O)c2cc(OCC)c3ccoc3c2)CC1` is -13.9%; for `Cn1ncc(C(=O)OCC2CCN(c3ccccc3)C2)c1C(F)F` (stereo not given) it is 9.96%.
Take `Cc1ncsc1CN1C[C@@H](OCC(=O)N(C)C)[C@H]2OCCC[C@H]21`: the INHIBITION is reported as -31.3%.
The figure for `CCn1cc(S(=O)(=O)N2CCCC3(CC=CNC3=O)C2)c(C)n1` (stereo not given) is -42.9%.
With `Cc1ccc(C(C(=O)NC(C)(C)CN2CCCC2)N(C)C)cc1` (stereo not given), the INHIBITION stood at 35.7%.
Turning to `CSCc1cc(F)ccc1CNCc1cccc(O)c1`, the INHIBITION is 5.15%.
On to `N#Cc1ccc(C(=O)NS(=O)(=O)c2ccc(F)c(F)c2)cc1`, for which the INHIBITION worked out at 58.3%.
The figure for `c1cc(CN2CCOC(Cn3cccn3)C2)c2c(c1)OCCO2` (stereo not given) is 25.1%; for `Cc1ccc(CC(=O)NC(C)C(=O)N2CCS(=O)(=O)CC2)cc1` (stereo not given) it is -11.1%.
With `Cc1nc(N(C)C)nc(NCCc2cnccn2)c1C`, the INHIBITION came to 27.4%.
As for `CS(=O)(=O)N1CCC(Cc2cnc(Br)cn2)C1` (stereo not given), the figure is -29.9%; as for `CC(=O)N[C@@H]1Cc2ccccc2[C@H]1Nc1cc(C2CC2)ncn1`, 35%; as for `CNC(=O)c1cc2c(nc1NCC(C)C)CCN(c1ncccn1)CC2`, 85.4%.
Regarding `CC(C)N1CCCC1c1csc(N)n1` (stereo not given), the INHIBITION came to 16.8%.
As for `COC(C(=O)N1CCN(Cc2noc(C)n2)CC1)c1ccccc1` (stereo not given), the INHIBITION turned out to be 53.8%.
Consider `Cc1cc(C)c2c(NCCC3(O)CCCC3)ncnc2n1`, for which the INHIBITION is 42.3%.
As to `CC(=O)N1CCN(CCNc2ncc(Br)cc2C)CC1`, the INHIBITION turned out to be 54.4%.
On to `COCCN1C(=O)c2ccc(C(=O)NCCc3c[nH]cn3)cc2C1=O`, for which the INHIBITION was 68.4%.
On to `COCC1CN(C(C)=O)CCN(c2cc(C)ncn2)C1` (stereo not given), for which the INHIBITION is reported as 24.4%.
As for `O=C(c1ccccn1)N1CCC2(CCCN(c3nncs3)C2)C1` (stereo not given), the INHIBITION turned out to be 28.5%.
As for `CCCS(=O)(=O)N1CCC(NC(=O)c2ccc(Cl)s2)CC1`, the figure is 21%.
With `O=C(N[C@@H]1CCC[C@@H](N2CCOCC2)[C@@H]1O)c1cc2ccccc2[nH]1`, the INHIBITION is recorded as -3.31%.
As for `O=C(NC1CCN(c2ccccc2Br)C1)c1c[nH]nn1` (stereo not given), the figure is 34.2%; as for `O=C(c1ccnc(CC2COc3ccccc3C2)c1)N1CCCC1` (stereo not given), 31.5%; as for `COc1ccc(C(=O)N2CCC(Oc3ccc(C)cc3)(C(=O)O)CC2)o1`, 14.3%.
The figure for `CN(C)CC(=O)N1CC2(CCN(C(=O)Nc3ccccc3)C2)C1` is 0.112%; for `CCC(=O)Nc1nnc2n(Cc3cccc(OC)c3)[nH]c(C)c1-2` it is -31%; for `CN(Cc1ccc(-n2cccn2)cc1)c1cc(N)nc(N)n1` it is 82.2%.
With `CN(C(=O)Cn1nc(-c2ccccc2Cl)ccc1=O)C1CCS(=O)(=O)C1` (stereo not given), the INHIBITION stood at 48.1%.
Turning to `Cc1cc(N2CCOC(c3ccc(N(C)C)cn3)C2)nc(N)n1` (stereo not given), the INHIBITION is listed as -0.6%.
